Laboratory results: PubChem BioAssay (NCI)
About 83,000 compounds went through this panel and 20% of them were active in at least one assay; those are over-represented in the sample as a whole.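 Values shown are percent growth following 48 h exposure of cells in 96-well plates to a single concentration of compound; below 10 was considered active.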 Active and inactive are the calls of the source.

Legend:
Assay in all cases: NCI-60 one-dose screen, 48 h (100 = growth as untreated, 0 = no growth, -100 = all killed)
Settings in all cases: 10 µM unless noted
[1] = system: NCI-H23 lung
[2] = system: NCI-H226 lung
[3] = system: NCI-H322M lung
[4] = system: HOP-62 NSCLC
[5] = system: NCI-H460 lung
[6] = system: NCI-H522 lung
[7] = system: A549/ATCC NSCLC
[8] = system: 786-0 renal
[9] = system: COLO 205 colon
[10] = system: DU-145 prostate
[11] = system: K-562 leukemia
[12] = system: MALME-3M melanoma
[13] = system: MDA-MB-231 breast
[14] = system: RXF 393 renal
[15] = system: SF-268 CNS
[16] = system: SF-295 CNS
[17] = system: SF-539 CNS
[18] = system: UACC-257 melanoma
[19] = system: M14 melanoma

Measured: growth

N[C@@H](CCC(=O)CCl)C(=O)O
inactive: [1] 97.3% [20 µM] | [2] 104% [20 µM] | [3] 98.1% [20 µM] | [4] 95.9% [20 µM] | [5] 106% [20 µM] | [6] 77.1% [20 µM] | [7] 102% [20 µM] | [8] 101% [20 µM] | [9] 106% [20 µM] | [10] 105% [20 µM] | [11] 82.9% [20 µM] | [12] 92.5% [20 µM] | [13] 92.2% [20 µM] | [14] 112% [20 µM] | [15] 98.4% [20 µM] | [16] 98.9% [20 µM] | [17] 104% [20 µM] | [18] 99.9% [20 µM] | [19] 95.9% [20 µM]

C/C(=C\c1ccn(-c2ccc(N)cc2F)n1)[C@@H]1C[C@@H]2O[C@]2(C)CCC[C@H](C)[C@H](O)[C@@H](C)C(=O)C(C)(C)[C@@H](O)CC(=O)O1
active: [10] -19.4% | [14] -7.39% | [16] 8.62% | [17] -4.08% | [19] -5.99%
inactive: [1] 25.2% | [2] 35.6% | [3] 15.5% | [4] 36.4% | [5] 11% | [6] 10.2% | [7] 22.5% | [8] 18.1% | [11] 11.8% | [12] 30.9% | [13] 20.8% | [15] 29.7% | [18] 56.3%

COc1c(O)cc2c(c1OC)-c1ccc(SC)c(=O)cc1C(NC(C)=O)CC2 (centres undefined)
active: [5] 3% | [6] -46.8% | [10] -28.7% | [11] -24.9% | [13] 2.58% | [16] 9.18% | [17] -15%
inactive: [1] 21.4% | [2] 23.1% | [3] 41.1% | [4] 22.2% | [7] 46.4% | [8] 19.1% | [12] 39.9% | [14] 20.3% | [15] 29.7% | [18] 20.1% | [19] 15.7%

S=P(SP(=S)(c1ccccc1)c1ccccc1)(c1ccccc1)c1ccccc1
inactive: [1] 99% | [2] 96.6% | [3] 107% | [4] 111% | [5] 107% | [6] 88.5% | [7] 106% | [8] 110% | [9] 118% | [10] 106% | [11] 97% | [12] 96.5% | [13] 94.1% | [14] 97.1% | [15] 95.8% | [16] 92.5% | [17] 103% | [18] 104% | [19] 101%

C=CC[PH+](c1ccccc1)c1ccccc1.C=CC[PH+](c1ccccc1)c1ccccc1.[Pt+2].[S-]c1nc2ccccc2[nH]1.[S-]c1nc2ccccc2[nH]1
active: [1] -12.4% | [2] -20.6% | [3] 6.44% | [4] -0.445% | [5] -6.83% | [6] -44.2% | [7] -3.29% | [8] -4.36% | [9] -36.7% | [11] 4.86% | [12] -72.8% | [13] -44.3% | [14] -0.0777% | [15] 1.83% | [16] -9.49% | [17] -28.6% | [18] -25.7% | [19] -18.6%
inactive: [10] 15.1%

CC[C@H](C)[C@H](NC(=O)[C@H]1CCCCN1C)C(=O)N(C)[C@H](C[C@@H](OC(C)=O)c1cccc(C(=O)N[C@@H](Cc2ccccc2)C[C@H](C)C(=O)OC)n1)C(C)C
inactive: [1] 22.4% | [2] 23.3% | [3] 40.3% | [8] 14.5% | [12] 66.7% | [14] 13.1% | [15] 13.9% | [18] 47.6%
active: [4] 3.61% | [5] 7.06% | [6] -11.6% | [9] -71.6% | [10] 2.8% | [11] 5.5% | [13] 2.42% | [16] 2.21% | [17] -14% | [19] -8.11%

C[Se]/C=C1/C(=O)N(c2c(Cl)cccc2Cl)c2ccccc21
inactive: [1] 39% | [2] 10.9% | [3] 37.5% | [4] 22% | [5] 14.6% | [6] 21.1% | [8] 51.1% | [10] 43.9% | [11] 20.3% | [12] 37.4% | [13] 31.1% | [14] 19.4% | [16] 38% | [19] 20.4%
active: [7] 7.85% | [15] 8.58% | [17] 0.963% | [18] -4.62%
